Laboratory results: PubChem BioAssay (NCATS)
Results filed as inconclusive are left out. Activity calls are given as the source filed them. Calls follow the shape of the dose curve; as a rule, active = well fitted curve in the direction sought with a large enough effect; inconclusive = small, poorly fitted or top-dose-only effect, or another doubt; inactive = no such curve, though single readings can be large; an effect the other way counts as inactive or inconclusive.

What was measured:
[1] = tested on: CRL-7250; experiment: Cytotoxic Profiling of Annotated Libraries Using Quantitative High-Throughput Screening (AID 1296008); settings: Five cell lines viability, CellTiter-Glo ATP luminescence, 48-72 h; max response: active compounds read low; also: nearly all actives have a fitted effect of over 60% in size; as to max response: % is scaled to controls: 0 for no effect and ±100 for the full control effect
Outline: (§1)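 Cytotoxicity was measured as CellTiter-Glo ATP luminescence, read after 10 min at room temperature. Compound treatment of the cells lasted 48 or 72 hr at 37 degrees Celsius in a qHTS format.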

[2] = tested on: HEK293; experiment: as above; settings: Five cell lines viability, CellTiter-Glo ATP luminescence, 48-72 h; max response: active compounds read low
Outline: as §1

[3] = tested on: HaCat; experiment: as above; settings: Five cell lines viability, CellTiter-Glo ATP luminescence, 48-72 h; max response: active compounds read low
Outline: as §1

[4] = tested on: KB-3-1; experiment: as above; settings: Five cell lines viability, CellTiter-Glo ATP luminescence, 48-72 h; max response: active compounds read low
Outline: as §1

[5] = tested on: NIH3T3; experiment: as above; settings: Five cell lines viability, CellTiter-Glo ATP luminescence, 48-72 h; max response: active compounds read low
Outline: as §1

[6] = tested on: HACAT; experiment: qHTS assay to identify novel small-molecules to repurpose for Merkel cell carcinoma treatment (AID 1296009); settings: MCC and control cell lines, CellTiter-Glo viability, 72 h; at 44.8 µM (top of the series) unless noted; also: nearly all actives have a fitted effect of over 60% in size
Outline: (§2)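 After compound transfer in DMSO, plates were kept 72 hr at 37 degree celsius. Luminescent ATP signal from CellTiter-Glo served as viability measure, normalized against DMSO and no-cell controls.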

[7] = tested on: NIH3T3; experiment: as above; settings: MCC and control cell lines, CellTiter-Glo viability, 72 h; at 44.8 µM (top of the series) unless noted
Outline: as §2

[8] = tested on: C33A; experiment: Primary qHTS to identify gynecologic anti-cancer compounds using libraries of approved drugs and bioactive compounds (AID 1345084); settings: Gynecologic cancer cell panel viability, ATPlite luminescence, 48 h; series mostly up to 57.5 µM; also: % is scaled to controls: 0 for no effect and ±100 for the full control effect; nearly all actives have a fitted effect of over 55% in size
Outline: (§3)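 Luminescence from the ATPlite ATP-monitoring reagent indicates viable cell number; lower signal means cytotoxicity. Cells received compound 16 h after seeding and were exposed for 48 h across five concentrations.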

[9] = tested on: CAOV3; experiment: as above; settings: Gynecologic cancer cell panel viability, ATPlite luminescence, 48 h; series mostly up to 57.5 µM
Outline: as §3

[10] = tested on: CASKI; experiment: as above; settings: Gynecologic cancer cell panel viability, ATPlite luminescence, 48 h; series mostly up to 57.5 µM
Outline: as §3

[11] = tested on: Es-2; experiment: as above; settings: Gynecologic cancer cell panel viability, ATPlite luminescence, 48 h; series mostly up to 57.5 µM
Outline: as §3

[12] = tested on: HeLa; experiment: as above; settings: Gynecologic cancer cell panel viability, ATPlite luminescence, 48 h; series mostly up to 57.5 µM
Outline: as §3

[13] = tested on: Hek293T; experiment: as above; settings: Gynecologic cancer cell panel viability, ATPlite luminescence, 48 h, control line for the selectivity index; series mostly up to 57.5 µM
Outline: as §3

[14] = tested on: JEG-3; experiment: as above; settings: Gynecologic cancer cell panel viability, ATPlite luminescence, 48 h; series mostly up to 57.5 µM
Outline: as §3

[15] = tested on: OV90; experiment: as above; settings: Gynecologic cancer cell panel viability, ATPlite luminescence, 48 h; series mostly up to 57.5 µM
Outline: as §3

O=C(O)CCc1cccc(O)c1O[C@@H]1O[C@H](CO)[C@@H](O)[C@H](O)[C@H]1O
inactive: max response [1] 3.73% | max response [2] -3.2% | outcome [3] | max response [4] 8.15% | outcome [5] | outcome [6] | outcome [7] | Potency [8] | Potency [9] | outcome [10] | Potency [11] | Potency [12] | Potency [13] | Potency [14] | Potency [15]

CC1C(=O)OCC2=CC[N+]3([O-])CCC(OC(=O)C(C)(O)C1(C)O)C23 (stereo not given)
inactive: max response [1] 2.6% | max response [2] 3.51% | outcome [3] | max response [4] 7.03% | outcome [5] | outcome [6] | outcome [7] | Potency [8] | Potency [9] | outcome [10] | Potency [11] | Potency [12] | Potency [13] | Potency [14] | Potency [15]

CC1(C(=O)O)CCCC2(C)C3CCC4CC3(CCC12)CC4C(=O)O (stereo not given)
inactive: outcome [1] | max response [2] 1.27% | outcome [3] | max response [4] 6.21% | outcome [5] | outcome [6] | outcome [7] | Potency [8] | Potency [9] | outcome [10] | Potency [11] | Potency [12] | Potency [13] | Potency [14] | Potency [15]

CC(=C\C(C)O)/C=C(\C)C(=O)CC1CC(CC(N)=O)CC(=O)O1 (stereo not given)
inactive: outcome [1] | max response [2] 1.11% | outcome [3] | outcome [4] | outcome [5] | outcome [6] | outcome [7] | Potency [8] | Potency [9] | outcome [10] | Potency [11] | Potency [12] | Potency [13] | Potency [14] | Potency [15]

CC(C)C1NC(=O)C2CCCN2C1=O (stereo not given)
inactive: outcome [1] | max response [2] 0.78% | outcome [3] | outcome [4] | outcome [5] | outcome [6] | outcome [7] | Potency [8] | Potency [9] | outcome [10] | Potency [11] | Potency [12] | Potency [13] | Potency [14] | Potency [15]

C[C@]1(OC(=O)/C=C/c2ccc(O)cc2)C[C@@H](O)[C@]2(O)C=CO[C@@H](O[C@@H]3O[C@H](CO)[C@@H](O)[C@H](O)[C@H]3O)C12 (stereo not given in full)
inactive: max response [1] 4.79% | max response [2] -2.23% | outcome [3] | max response [4] 6.86% | outcome [5] | outcome [6] inactive [at 17.4 µM] | outcome [7] inactive [at 17.4 µM] | Potency [8] | Potency [9] | outcome [10] | Potency [11] | Potency [12] | Potency [13] | Potency [14] | Potency [15]

COCCN1CCC(C(=O)NO)(S(=O)(=O)c2ccc(Oc3ccc(OC(F)(F)F)cc3)cc2)CC1
inactive: max response [1] -0.582% | max response [2] -3.44% | outcome [3] | outcome [4] | outcome [5] | outcome [6] | outcome [7] | Potency [8] | Potency [9] | outcome [10] | Potency [11] | Potency [12] | Potency [13] | Potency [14] | Potency [15]

COC(=O)C1=CO[C@@H](O[C@@H]2O[C@H](CO)[C@@H](O)[C@H](O)[C@H]2O)/C(=C\CO)[C@@H]1CC(=O)OCCc1ccc(O)cc1
inactive: max response [1] 0.106% | max response [2] 2.34% | outcome [3] | outcome [4] | outcome [5] | outcome [6] inactive [at 17.4 µM] | outcome [7] inactive [at 17.4 µM] | Potency [8] | Potency [9] | outcome [10] | Potency [11] | Potency [12] | Potency [13] | Potency [14] | Potency [15]

CC1=CC(=O)C(=C(C)C)CC2C(C)(O)CCC12O (stereo not given)
inactive: outcome [1] | max response [2] -0.243% | outcome [3] | max response [4] 8.8% | outcome [5] | outcome [6] | outcome [7] | Potency [8] | Potency [9] | outcome [10] | Potency [11] | Potency [12] | Potency [13] | Potency [14] | Potency [15]

c1cc(-c2cc(C3CCNCC3)[nH]n2)ccn1
inactive: max response [1] -3.47% | max response [2] -20.2% | outcome [3] | max response [4] 2.66% | outcome [5] | outcome [6] inactive [at 17.4 µM] | outcome [7] inactive [at 17.4 µM] | Potency [8] | Potency [9] | outcome [10] | Potency [11] | Potency [12] | Potency [13] | Potency [14] | Potency [15]

CN(C)CCC[C@]1(c2ccc(F)cc2)OCc2cc(C#N)ccc21
inactive: max response [1] 1.86% | max response [2] -1.92% | outcome [3] | max response [4] -2.48% | outcome [5] | outcome [6] | outcome [7] | Potency [8] | Potency [9] | outcome [10] | Potency [11] | Potency [12] | Potency [13] | Potency [14] | Potency [15]
